Here are results for 16 molecules from PubChem BioAssay (NCI).

Compounds without any hit were thinned out: in the full panel of roughly 83,000, 20% have a hit.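 Single-dose data. Exposure time 48 hours. Values below 10 considered active.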 A number with no mark means an inactive call. Active and inactive are the calls of the source.

Test systems include HCT-15 colon; HT29 colon; SNB-75 CNS; PC-3 prostate; SK-MEL-5 melanoma; UACC-62 melanoma; LOX IMVI melanoma; SK-MEL-28 melanoma; SNB-19 CNS; U251 CNS.
Assay in all cases: NCI-60 one-dose screen, 48 h (100 = growth as untreated, 0 = no growth, -100 = all killed)
Holding throughout (conditions): 10 µM

Take `COc1ccccc1-n1c(-c2sc(NC(C)=O)nc2C)n[nH]c1=S`: the growth in the assay on HCT-15 colon is 94.9%; in the assay on HT29 colon it was 104%; with SNB-75 CNS, 86.4%; in the assay with PC-3 prostate, 95.9%; in the assay with SK-MEL-5 melanoma, 105%; in the assay with UACC-62 melanoma, 98.5%. Moreover, the values for the growth in the assay on LOX IMVI melanoma and with SK-MEL-28 melanoma were 97.5% and 117%, respectively.
Regarding `CNS(=O)(=O)Oc1ccc(-c2ccc3occc3c2)cc1`, the growth was 92.8% in the assay with HCT-15 colon; 99.1% with HT29 colon; 101% with SNB-19 CNS; 94.1% in the assay with U251 CNS; 90.6% in the assay with PC-3 prostate; 101% in the assay on SK-MEL-5 melanoma. Also, the growth with UACC-62 melanoma was 87.3%; in the assay with LOX IMVI melanoma, 96.4%; with SK-MEL-28 melanoma, 94.4%.
For `CC1C(=NC(=O)c2cnccn2)C(C)C(c2ccc(Cl)cc2)NC1c1ccncc1` (stereo unspecified), the growth is 78.8% in the assay on HCT-15 colon; 73% in the assay with HT29 colon; 78.5% with SNB-75 CNS; 76.4% with U251 CNS; 75.6% in the assay with PC-3 prostate; 88.2% in the assay with SK-MEL-5 melanoma. Besides, the growth in the assay on UACC-62 melanoma was 91.3%; in the assay on SK-MEL-28 melanoma, 101%.
Consider `CCOC(=O)/C(=C(\C)N)C1CC(=O)NC1=O` (stereo unspecified), for which the growth in the assay on HCT-15 colon was 103%; in the assay with HT29 colon it was 105%; with SNB-75 CNS, 95.1%; with PC-3 prostate, 92.1%; in the assay on SK-MEL-5 melanoma, 97.9%; in the assay on UACC-62 melanoma it was 103%. The growth in the assay on LOX IMVI melanoma is 95.7%; in the assay with SK-MEL-28 melanoma, 98%.
In the case of `NC(=O)c1cccc(-n2ccc3cc(NC(=O)Nc4ccc(Cl)c(C(F)(F)F)c4)ccc32)n1`, the growth in the assay on HCT-15 colon is 56.6%; in the assay with HT29 colon, 61.9%; with SNB-19 CNS it was 71%; in the assay on U251 CNS it was 56.5%; in the assay with PC-3 prostate, 53.4%; with SK-MEL-5 melanoma, 78.3%. For the same molecule, the growth is 70.9% in the assay with UACC-62 melanoma, 76.9% in the assay on LOX IMVI melanoma and 79.4% with SK-MEL-28 melanoma.
With `COc1cc2c(cc1OC)C(C(CCCCCC(CCC(C)C)C1NCCc3cc(OC)c(OC)cc31)CCC(C)C)NCC2` (stereo unspecified), the growth in the assay on HCT-15 colon was -100% (active); in the assay on HT29 colon, -95.3% (active); in the assay on SNB-75 CNS, -99.5% (active); with U251 CNS, -99% (active); with PC-3 prostate, -92.3% (active); in the assay with SK-MEL-5 melanoma it was -96.4% (active). Moreover, the growth with UACC-62 melanoma was -91.5% (active); with LOX IMVI melanoma, -100% (active); in the assay on SK-MEL-28 melanoma, -100% (active).
On to `C/C=C/C1=CN2C(=O)c3cc(OC4OC(C)C(NC)C(C)(O)C4O)c(C)c(O)c3N=C[C@@H]2C1` (stereo partly specified), for which the growth in the assay on HCT-15 colon is 4.24% (active); in the assay with HT29 colon, 5.18% (active); in the assay with SNB-19 CNS, 9.3% (active); in the assay on U251 CNS, 5.6% (active); in the assay on PC-3 prostate, 3.42% (active); in the assay with SK-MEL-5 melanoma it was -62.2% (active). For the same molecule, the growth is -90.8% (active) with UACC-62 melanoma, -21.4% (active) with LOX IMVI melanoma and -37.2% (active) with SK-MEL-28 melanoma.
Take `CC[C@@H](C(=O)[C@@H](C)[C@@H](O)[C@H](C)[C@@H]1O[C@@H]([C@@H](CC)C(=O)N(CC)CC)CC[C@@H]1C)C1O[C@]2(C=CC(=O)[C@]3(CC[C@@](C)([C@H]4CC[C@](O)(CC)[C@H](C)O4)O3)O2)[C@H](C)C[C@@H]1C` (stereo partly specified): the growth in the assay with HCT-15 colon is 11%; in the assay with HT29 colon it was 13.1%; with SNB-75 CNS, 30.2%; with U251 CNS it was 6.72% (active); with PC-3 prostate, 7.83% (active); in the assay with SK-MEL-5 melanoma, -42.9% (active). Moreover, the figures for the growth with UACC-62 melanoma, in the assay with LOX IMVI melanoma and with SK-MEL-28 melanoma were 13%, 34.3% and 19.5%, respectively.
Regarding `CS(=O)(=O)c1nccc(-c2c(-c3cccc(OCc4ccccc4)c3)nc3sccn23)n1`, the growth in the assay with HCT-15 colon is 49.4%; with HT29 colon, 77.9%; in the assay with SNB-19 CNS, 88.6%; in the assay with U251 CNS, 89.1%; with PC-3 prostate, 66.2%; in the assay on SK-MEL-5 melanoma, 0.137% (active). For the same molecule, the growth is 62.4% in the assay on UACC-62 melanoma, 28.6% in the assay with LOX IMVI melanoma and 77.1% in the assay with SK-MEL-28 melanoma.
As for `COc1ccc(N=Nc2cc(OC)c(OC)c(OC)c2)cc1`, the growth in the assay with HCT-15 colon was 82%; with HT29 colon it was 69.1%; in the assay on SNB-75 CNS it was 78.7%; with U251 CNS, 79.5%; in the assay on PC-3 prostate, 67.2%; in the assay on SK-MEL-5 melanoma, 80%. In the assay on SK-MEL-28 melanoma, the growth was 92%.
In the case of `S=C(SSC(=S)N(c1ccccc1)c1ccccc1)N(c1ccccc1)c1ccccc1`, the growth is 103% in the assay with HCT-15 colon; 96.6% in the assay on HT29 colon; 99.4% in the assay on SNB-19 CNS; 87.9% in the assay on U251 CNS; 81.9% in the assay with PC-3 prostate; 102% in the assay with SK-MEL-5 melanoma. Besides, the figures for the growth in the assay with UACC-62 melanoma, with LOX IMVI melanoma and in the assay with SK-MEL-28 melanoma were 103%, 95.2% and 111%, respectively.
As to `O=C1NC(=O)c2c(CCCSc3nc4ccccc4c(=O)n3CCc3ccccc3)cccc21`, the growth was 96% in the assay with HCT-15 colon; 90.3% in the assay with HT29 colon; 82.8% with SNB-75 CNS; 88.9% with PC-3 prostate; 95.8% in the assay with SK-MEL-5 melanoma; 90% in the assay on UACC-62 melanoma. Further, the figures for the growth with LOX IMVI melanoma and in the assay on SK-MEL-28 melanoma were 81.8% and 105%, respectively.
Consider `Cc1ccc(-c2c3c(N)nc(-c4cccnc4)nc3nc3c2c(C)nn3-c2ccccc2)cc1`, for which the growth in the assay with HCT-15 colon is 84.4%; in the assay with HT29 colon it was 77.3%; with SNB-75 CNS, -0.959% (active); in the assay on PC-3 prostate, 69.3%; in the assay on SK-MEL-5 melanoma, 76.1%; in the assay with UACC-62 melanoma it was 82.2%. Also, the values for the growth in the assay with LOX IMVI melanoma and with SK-MEL-28 melanoma were 80.9% and 68.2%, respectively.
As to `CC(=O)COc1ccc(Cl)cc1Cl`, the growth in the assay with HCT-15 colon is 107%; in the assay on HT29 colon, 105%; in the assay on SNB-19 CNS, 118%; in the assay on U251 CNS it was 97.9%; with PC-3 prostate, 102%; in the assay on SK-MEL-5 melanoma, 99.8%. Moreover, the growth in the assay on UACC-62 melanoma is 96.7%; in the assay on LOX IMVI melanoma it was 94.9%; in the assay on SK-MEL-28 melanoma it was 113%.
On to `C#CC(C)(O)[C@@H]1C[C@H](CC(=O)O)C1(C)C` (stereo partly specified), for which the growth in the assay on HCT-15 colon was 104%; in the assay with HT29 colon it was 109%; in the assay on SNB-75 CNS it was 96%; in the assay with U251 CNS it was 109%; in the assay with PC-3 prostate, 105%; in the assay with SK-MEL-5 melanoma it was 115%. Moreover, the growth in the assay with UACC-62 melanoma was 100%; in the assay with LOX IMVI melanoma it was 98.1%; in the assay with SK-MEL-28 melanoma it was 113%.
Take `O=C(Nc1ccc(OCc2nnc(-c3ccc(Cl)cc3)o2)c(F)c1)Nc1ccc(Cl)c(C(F)(F)F)c1`: the growth in the assay on HCT-15 colon is 9.78% (active); in the assay on HT29 colon, -3.97% (active); in the assay with SNB-75 CNS, 20.4%; with U251 CNS, -2.02% (active); in the assay with PC-3 prostate, 5.92% (active); in the assay on SK-MEL-5 melanoma, -35.7% (active). For the same molecule, the growth was 3.22% (active) in the assay with LOX IMVI melanoma and 20.2% in the assay with SK-MEL-28 melanoma.
